Screening data as filed in PubChem.
Shown are actives, neighbours in structure and some others; about 1.1% of the full set was active somewhere.
SRC1 inh: SRC1 coactivator transcriptional activity inhibitors, primary screen, cell-based, luminescence. Nuclear receptor coactivator 1 (Homo sapiens), Q15788. HEK293 GAL4-SRC1 luciferase reporter. inhibition, % at 3.6 µM. hit rate 0.12% among 360,000. AID 588354, 2011;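 active means inhibition above the campaign mean plus 3 SD, with each screening campaign given its own cutoff, cut at about 60% in these data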
GalR3 antagonist: GalR3 antagonists in HEK293 cells, primary screen, cell-based, fluorescence readout. inhibition, % at 3 µM. HEK293 GalR3-CNG cAMP membrane potential fluorescence; galR3 body fused to GalR1 C-terminus. Galanin receptor type 3 (Homo sapiens), O60755. hit rate 0.44% among 360,000;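 active means inhibition above the screen-wide average plus 3 SD, cut at about 13% in these data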;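 further: forskolin and galanin both at EC90 stimulate the cells; cAMP rise reported by CNG channel membrane potential dye signal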
Target sequence (O60755 1-299 limits assumed): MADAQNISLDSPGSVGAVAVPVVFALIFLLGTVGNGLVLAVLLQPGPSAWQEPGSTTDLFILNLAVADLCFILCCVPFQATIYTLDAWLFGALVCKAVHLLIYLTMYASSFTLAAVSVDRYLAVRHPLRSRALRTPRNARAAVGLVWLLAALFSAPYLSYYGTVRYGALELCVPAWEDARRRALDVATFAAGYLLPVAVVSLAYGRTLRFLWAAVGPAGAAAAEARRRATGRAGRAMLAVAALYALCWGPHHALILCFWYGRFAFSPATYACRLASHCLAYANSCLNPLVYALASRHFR
SRC3 inh: SRC3 coactivator transcriptional activity inhibitors, primary screen, cell-based, luminescence | AID 588352, 2011 | HEK293 GAL4-SRC3 luciferase reporter | hit rate 0.17% among 360,000 | inhibition, % at 3.6 µM | Nuclear receptor coactivator 3 (Homo sapiens), Q9Y6Q9;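 active means inhibition above a per-campaign cutoff, the mean of all compounds plus 3 SD, cut at about 60% in these data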;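 further: higher means less SRC3-driven luciferase light from the GAL4 reporter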
LRH-1 inv ag: LRH-1 (NR5A2) inverse agonists, primary screen, cell-based, luminescence, HEK293T, StAR-luciferase reporter; Nuclear receptor subfamily 5 group A member 2 (Homo sapiens), O00482; LRH-1 transfected, 24 h; inhibition, % at 3.6 µM; hit rate 0.13% among 360,000; AID 602396, 2012;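 active means inhibition above the mean inhibition of all tested compounds plus 3 SD, cut at about 73% in these data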
SRC2 inh: inhibition of GAL4-SRC2 driven luciferase reporter, primary screen, SRC2 inhibitor project, cell-based, luminescence | hit rate 0.17% among 370,000 | AID 651957, 2012 | HEK293 GAL4-SRC2 luciferase reporter | inhibition, % at 9 µM | Nuclear receptor coactivator 2 (Homo sapiens), Q15596;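 active means inhibition above the mean inhibition of all tested compounds plus 3 SD, set per campaign, cut at about 52% in these data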
NR2F2 inh: NR2F2 transcriptional activity inhibitors, primary screen, cell-based, luciferase reporter, HEK293T, luminescence; HEK293T NGFI-A luciferase reporter; hit rate 0.7% among 370,000; COUP transcription factor 2 (Homo sapiens), P24468; inhibition, % at 8.6 µM;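 active means inhibition above a per-plate cutoff, mean inhibition of test wells between control levels plus 3 SD, cut at about 38% in these data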;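 further: cells cotransfected with COUP-TFII expression vector driving the NGFI-A reporter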
Target sequence (P24468 whole entry, looked up): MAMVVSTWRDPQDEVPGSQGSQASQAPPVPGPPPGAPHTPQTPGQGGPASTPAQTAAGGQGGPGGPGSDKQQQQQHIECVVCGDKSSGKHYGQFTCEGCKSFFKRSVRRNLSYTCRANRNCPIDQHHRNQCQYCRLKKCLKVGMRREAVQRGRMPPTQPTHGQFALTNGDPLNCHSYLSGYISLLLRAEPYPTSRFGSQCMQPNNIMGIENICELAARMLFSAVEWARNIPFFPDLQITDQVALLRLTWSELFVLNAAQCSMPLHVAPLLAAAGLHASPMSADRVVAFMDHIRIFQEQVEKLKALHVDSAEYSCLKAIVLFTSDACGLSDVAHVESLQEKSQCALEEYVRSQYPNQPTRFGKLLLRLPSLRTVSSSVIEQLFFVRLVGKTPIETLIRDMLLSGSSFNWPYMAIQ
VP16 Luc counter: Gal4-VP16 luciferase reporter inhibitors, counter-screen for COUP-TFII antagonist project, cell-based, luminescence, HEK293; AID 687007, 2013; inhibition, % at 8.5 µM; shares compounds with NR2F2 inh; hit rate 25% among 2,500; in the data active means inhibition above about 13%
NR2F2 inh conf: NR2F2 transcriptional activity inhibitors, confirmation, cell-based, luciferase reporter, HEK293, triplicate | hit rate 45% among 2,500 | HEK293 NGFI-A luciferase reporter, luminescence | inhibition, % at 8.5 µM | shares compounds with NR2F2 inh;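 active means mean inhibition over three repeats above a set limit taken from the earlier primary screen, cut at about 38% in these data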
Hits are given with their value; i = inactive; nt = no result shown.

SMILES | SRC1 inh | GalR3 antagonist | SRC3 inh | LRH-1 inv ag | SRC2 inh | NR2F2 inh | VP16 Luc counter | NR2F2 inh conf
O=C(C(=Cc1ccccc1)CN1CCCCC1)c1ccccc1 | i | i | i | 77.3 | i | 51.6 | 72.3 | 95.2
COc1ccc(Cn2cc(CN3[C@@H](Cc4ccccc4)COc4cc(Br)ccc4S3(=O)=O)nn2)cc1 | nt | nt | nt | nt | i | i | nt | nt
CCOc1ccc(NC(=O)CCCc2cc(-c3ccc(OCC)cc3)on2)cc1 | i | i | i | i | i | i | nt | nt
COc1ccc(-c2nc(C#N)c(NCCc3ccccc3)o2)cc1OC | i | i | i | i | i | i | nt | nt
COCCn1c(C)c(C)c2c(NCCc3ccccc3)ncnc21 | i | i | i | i | i | 46.8 | i | 64.1
COc1ccc(C(=O)Nc2ccc(C)c(S(=O)(=O)N3CCCCCC3)c2)cc1 | i | i | i | i | i | 46 | i | i
Cc1ccc2c(c1)sc(-c1ccc(N(C)C)cc1)[n+]2C | i | i | i | i | i | 58 | i | 53
COCCN1Cc2cc(C(=O)OC)c3c(c2C1=O)c1cc(F)ccc1n3C(=O)c1ccccc1 | nt | i | nt | nt | i | i | nt | nt
COc1cccc(N2CCN(c3ncnc4c3[nH]c3ccccc34)CC2C)c1 (stereo unspecified) | nt | i | nt | nt | 61 | 76 | 19 | 84
Cc1nc(-c2cccc(NC(=O)c3ccco3)c2)cs1 | i | i | i | i | i | i | nt | nt
O=C(c1ccncc1)N1CCC(Oc2cccnc2)CC1 | nt | nt | nt | nt | i | i | nt | nt
Cc1ccc(S(=O)(=O)NCc2ccc(C(=O)N3CCN(Cc4ccccc4)CC3)cc2)cc1 | i | i | i | i | i | 48 | i | i
OCC1OC(n2ccc3c(NO)ncnc32)C(O)C1O (stereo unspecified) | 68.9 | i | 84.8 | 98.2 | i | 47.4 | 27.4 | i
CC(C)CCNc1nc(N)c([N+](=O)[O-])c(N2CCCCCC2)n1 | i | i | i | i | i | 40.9 | i | i
CN(C)c1ccc(C=c2c3cc(O)ccc3n3c2cc(-c2ccccc2)[n+]3C)cc1 | i | i | i | i | i | i | nt | nt
CCCCc1ccc(N/C(N)=N/c2nc(C)cc(C)n2)cc1 | i | 41 | i | i | i | 49 | 29 | 56
COc1ccc2cc3c(N)nn(C(=O)c4ccc(F)cc4)c3nc2c1 | i | i | i | i | i | i | nt | nt
CC(C)c1ccc(CNc2nc(NCC3CC3)nc3ccsc23)cc1 | i | i | i | i | i | i | nt | nt
CN(C)c1nc(-c2ccccn2)nnc1-c1ccccc1 | i | i | i | i | i | i | nt | nt
C=C1CC2(OC1=O)c1ccccc1CCc1ccccc12 | i | i | i | i | i | 39 | 17 | i
CCOC(=O)c1cc2c(=Cc3ccc(N(C)C)cc3)c3ccccc3n2[n+]1C | i | i | i | 73 | i | 58 | 21 | 49
CCCCNC(=O)NCCCN1CCN(c2ccc(F)cc2)CC1 | nt | nt | nt | nt | i | i | nt | nt
COc1ccc(C(=O)N2CCN(Cc3ccccc3C(F)(F)F)CC2)cc1 | i | i | i | i | i | 80 | i | i
Cc1ccc(S(=O)(=O)N2CCN(C(=O)c3cccn3C)CC2)cc1 | nt | nt | nt | nt | i | i | nt | nt
C=CCNc1ncnc2c1cnn2-c1ccc(C)cc1C | i | i | i | i | i | i | nt | nt
SMILES | SRC1 inh | GalR3 antagonist | SRC3 inh | LRH-1 inv ag | SRC2 inh | NR2F2 inh | VP16 Luc counter | NR2F2 inh conf
CC(=O)Nc1cccc(-c2csc(N)n2)c1 | i | i | i | i | i | i | nt | nt
Cc1cc(Cl)c(S(=O)(=O)N2CCCC2)cc1OCC(=O)NC1CCCCC1 | i | i | i | i | i | 62 | i | i
Cc1cccc(OCCC(=O)Nc2ccc(C)c(S(=O)(=O)N3CCCCC3)c2)c1 | i | i | i | i | i | 38 | i | i
Cc1ccc(C(=O)c2cccc(N)c2)cc1C | i | i | i | i | 80 | 72 | 62 | 41
CC[C@@H](CCCc1ccc(F)cc1)CN(Cc1ccc(OC)cc1)S(=O)(=O)c1ccc(C)cc1 | nt | nt | nt | nt | i | i | nt | nt
CN(C)S(=O)(=O)N1CCC(Oc2cccc(C(=O)NCCC3=CCCCC3)c2)CC1 | i | i | i | i | i | 55.6 | i | i
COCCn1c(C)cc(C(=O)CSc2nc3ccccc3s2)c1C | i | i | i | i | i | 50 | i | i
NC(=Nc1cccc(F)c1)NC(=O)OCc1ccccc1 | nt | nt | nt | nt | i | i | nt | nt
CC[C@@H](CCCCCCCn1ccc2ccccc21)CCC(=O)N(c1ccccc1)c1ccccc1 | nt | nt | nt | nt | i | i | nt | nt
COc1ccc(Cl)c(Cn2c(NCc3ccco3)nc3c2c(=O)n(C)c(=O)n3C)c1 | i | i | i | i | i | i | nt | nt
CCc1ccc(-c2nnn(CCC(=O)OC)n2)cc1 | i | i | i | i | 76.4 | 56.7 | 60.3 | 50.3
COc1ccc(C[N+]2=C(N)NC3=C4CCCCC4n4c(=O)n(-c5ccccc5)c(=O)n4C3C2)c(OC)c1 (stereo unspecified) | nt | nt | nt | nt | i | i | nt | nt
COc1ccccc1NS(=O)(=O)c1cccc(-n2c(O)c(C=Nc3ccccc3C(=O)O)c3ccccc3c2=O)c1 | i | i | i | i | i | 39 | i | 46
O=C(CNC(=O)c1ccccc1F)NCCN1C(=O)S/C(=C\c2ccc3c(c2)OCO3)C1=O | i | i | i | i | i | i | nt | nt
Cc1nc(-c2ccc(C(=O)Nc3cccc(F)c3)cc2)cs1 | i | i | i | i | i | 56 | i | i
COc1ccc(OC)c(S(=O)(=O)N2CCCCC2C(=O)N2CCN(c3ccccc3F)CC2)c1 (stereo unspecified) | nt | nt | nt | nt | i | i | nt | nt
Cc1ccc(N/C(N)=N/c2nc(C)cc(C)n2)cc1 | i | i | i | i | i | i | nt | nt
CCCOc1ncnc2c1[nH]c1ccc(OC)cc12 | i | i | i | i | i | i | nt | nt
O=C(c1sccc1Cl)N1CCC(n2nnc3ncccc32)CC1 | nt | nt | nt | nt | i | i | nt | nt
Cc1nc(-c2ccc(NC(=O)c3ccco3)cc2)cs1 | i | i | i | i | i | 41 | i | i
